Reference: PubChem BioAssay AID463173 (ICCB-Longwood Screening Facility, Harvard Medical School, 2010)
Among all 52,000 compounds or so, about 1,700 (3.3%) were called active. No stated cut-off is given here; in the data, active means survival mostly below about 52% (no sharp cut-off); inactive means mostly above about 56%. For the sample, actives were picked, then their nearest neighbours and some compounds at random.

System: Wild type
Experiment: growth inhibition of S. aureus wild type versus tarO mutant, primary screen, teichoic acid synthesis inhibitors, RN4220, OD600 (AID 463173)
Conditions: S. aureus RN4220 wild type/DeltatarO growth, OD600, 18 h, stronger effect = lower value, screened at 18.75 µg/mL (by protocol)

Row | Compound | survival
1 | COc1ccc(NC(=O)c2cc(C(C)=O)n3ccccc23)cc1Cl | 87% (inactive)
2 | COc1ccc(-c2nnc3n2N(C(C)=O)C(c2ccc(Cl)c(Cl)c2)=C(C(C)=O)S3)cc1 | -3% (active)
3 | CCN1CCN(CCCNC(=O)c2cc3c(s2)-c2ccccc2OC3)CC1 | 84% (inactive)
4 | O=C(CSc1nc(-c2cccs2)cc(C(F)(F)F)n1)Nc1ccccc1Cl | 99% (inactive)
5 | CCCN1C(=O)C(O)(CC(=O)c2ccc(OC)c(OC)c2)c2ccccc21 (stereo not drawn) | 130% (inactive)
6 | CC(C)(C)OC(=O)N1CCC(c2c(C(=O)NCc3cccc(Cl)c3)cnn2-c2ccc(F)cc2)CC1 | 78% (inactive)
7 | COC(=O)c1scc(-c2ccc(C)cc2)c1S(=O)(=O)N1CCN(c2ccc(OC)cc2)CC1 | 75% (inactive)
8 | COc1ccc(N2CCN(CC(O)COc3ccccc3C(C)(C)C)CC2)cc1 (stereo not drawn) | -3% (active)
9 | CCOc1ccccc1NC(=O)CN1C(=O)C(=O)c2ccccc21 | 115% (inactive)
10 | CC(C)(C)c1ccc(Oc2ccc(NC(=O)CCC(=O)OCC(=O)c3ccccc3)cc2)cc1 | 86% (inactive)
11 | CC1CCCN(S(=O)(=O)c2ccc(N)cc2)C1 (stereo not drawn) | 109% (inactive)
12 | CC(=O)c1ccc(NC(=O)CCn2nc(C)c(S(=O)(=O)N3CCC(C)CC3)c2C)cc1 | -6% (active)
13 | CCN(C(=O)c1ccc2c(c1)N(Cc1cccc(Cl)c1)C(=O)c1ccccc1S2=O)c1ccccc1 (stereo not drawn) | 0% (active)
14 | COc1ccccc1C(=O)Nc1c(C(=O)c2ccccc2)oc2ccccc12 | -3% (active)
15 | Cc1nc2ccccc2c(=O)n1-c1ccc(NC(=O)c2cccc([N+](=O)[O-])c2)cc1 | 59% (inactive)
16 | O=C(NC1CC(=O)N(c2ccccc2)C1)c1ccc(S(=O)(=O)N2CCOCC2)cc1 (stereo not drawn) | 14% (active)
17 | COc1ccc(C2C=C(c3ccccc3)Nc3nc(NS(=O)(=O)c4ccc(C)cc4)nn32)cc1 (stereo not drawn) | 66% (inactive)
18 | O=C(Nc1nc2ccccc2n1CCOc1ccccc1Cl)c1ccccc1 | 36% (inactive)
19 | COc1ccc(NC(=O)C(C)Sc2cc(-c3ccccc3)nc(C)n2)cc1Cl (stereo not drawn) | 81% (inactive)
20 | COc1ccccc1N1CCN(CC(O)COc2ccc(Cl)c(C)c2)CC1 (stereo not drawn) | 66% (inactive)
21 | O=C(CSc1nc(=O)[nH]c2c1CCCC2)NCc1ccccc1Cl | 135% (inactive)

Row | Compound | survival
22 | CCCCOc1cccc(C(=O)Nc2sc3c(c2C(=O)OCC)CCCC3)c1 | 72% (inactive)
23 | O=C(Cn1c(=O)sc2ccccc21)OCc1ccccc1 | 118% (inactive)
24 | COCCCNC(=O)c1c(C)nn(-c2ccc(F)cc2)c1-n1cccc1 | 77% (inactive)
25 | Cc1ccc(OC(C)C(=O)Nc2nonc2-c2ccc(Br)cc2)cc1C (stereo not drawn) | 72% (inactive)
26 | COc1ccc(C(CC(=O)Nc2ccc(C(C)=O)cc2)N2Cc3ccccc3C2=O)cc1 (stereo not drawn) | 88% (inactive)
27 | Cc1ccc(C(=O)Nc2ccc(-c3nc4ccccc4s3)c(O)c2)c(C)c1 | 91% (inactive)
28 | CC1CCCN(S(=O)(=O)c2ccc(S(=O)(=O)N(Cc3cccs3)Cc3cccs3)cc2)C1 (stereo not drawn) | 112% (inactive)
29 | COc1ccc(C(CC(=O)Nc2ccc(C)c(C)c2)N2Cc3ccccc3C2=O)cc1OC (stereo not drawn) | 66% (inactive)
30 | CCOc1ccc(Nc2c(S(=O)(=O)c3ccccc3)cnc3ccc(F)cc23)cc1 | 61% (inactive)
31 | COc1ccc(C)cc1NC(=O)N1CCN(c2cc(-c3noc(C)n3)ccc2C)CC1 | 85% (inactive)
32 | CCCCSc1nnc2n(-c3cccc(C)c3)c(=O)c3c4c(sc3n12)CCCC4 | -1% (active)
33 | Cc1cc(C)n(CCc2nc3c4ccccc4nc(SCc4ccc(F)cc4)n3n2)n1 | 85% (inactive)
34 | CCOC(=O)c1ccc(N2CCN(c3ccc(F)cc3)CC2)c(NC(=O)Nc2cccc(OC)c2)c1 | 67% (inactive)
35 | COCCCn1c(SCC(=O)NCc2ccccc2)nc2c(sc3ccccc32)c1=O | 72% (inactive)
36 | Cc1ccc(C(=O)N2CC3(C)CC2CC(C)(C)C3)cc1 (stereo not drawn) | 110% (inactive)
37 | N=c1nc(SCCC(=O)O)ss1 | 112% (inactive)
38 | O=C(CN(C1CCCCC1)S(=O)(=O)c1ccccc1)N1CCCCC1 | 101% (inactive)
39 | Cc1ccc(CCNC(=O)c2oc(=O)c3ccccc3c2-c2ccc(C)cc2)cc1 | 17% (inactive)
40 | COC(=O)CSc1nc(-c2ccccc2)cc(C(F)(F)F)n1 | 111% (inactive)
41 | Cc1cccc(NC(=O)CCNS(=O)(=O)c2ccc3c(c2)CCCC(=O)N3)c1C | 80% (inactive)
42 | CCc1ccccc1NC(=O)CN1C(=O)C2CCCN2c2ccc(S(=O)(=O)N(CC)CC)cc21 (stereo not drawn) | 81% (inactive)

Row | Compound | survival
43 | COc1cccc(/C=C/c2nc(C#N)c(N3CCCCC3)o2)c1 | 67% (inactive)
44 | Cc1ccc2c(CNCCc3ccco3)c(C(=O)O)n(Cc3ccc(F)cc3)c2c1 | 66% (inactive)
45 | O=C1COc2cc(S(=O)(=O)NCc3ccco3)c(Cl)cc2N1 | 73% (inactive)
46 | Cc1cc(C)cc(Nc2cc(C(=O)NCCCN(Cc3ccccc3)C(C)C)c3ccccc3n2)c1 | -6% (active)
47 | CCN1C(=O)SC(CC(=O)O)C1=O (stereo not drawn) | 99% (inactive)
48 | Cc1cc(N2CCN(c3cccc(C(F)(F)F)c3)CC2)n2nc(-c3ccccc3)nc2n1 | 87% (inactive)
49 | O=C(CCCn1c(=O)[nH]c2ccc(Br)cc2c1=O)N1CCN(c2cccc(Cl)c2)CC1 | 6% (active)
50 | Cc1nc2ccccn2c(=O)c1NC(=O)c1ccc(F)c(F)c1 | 80% (inactive)
51 | Cc1cccc(NC(=O)Cn2nnc(C(=O)Nc3ccccc3Br)c2N)c1C | 0% (active)
52 | COc1cc(OC)c(NC(c2nnc(-c3ccccc3)o2)c2ccc(F)cc2Cl)cc1Cl (stereo not drawn) | 66% (inactive)
53 | COc1ccc(-c2noc(N3CCC(C(=O)N4CCN(c5ccccc5F)CC4)CC3)n2)cc1 | 108% (inactive)
54 | COc1ccc(OCC(=O)N(Cc2cccs2)c2ccc(OC)cc2)cc1 | 85% (inactive)
55 | Cc1ccc2oc(=O)n(CCCOc3ccc(Cl)cc3)c2c1 | -9% (active)
56 | CCOC(=O)c1cnc2ccc(C)cc2c1Nc1ccc(N(CC)CC)cc1 | -2% (active)
57 | COc1ccc(C(=O)Nc2ccccc2-c2nc(-c3ccc(OC)cc3)no2)cc1 | 89% (inactive)
58 | CCc1ccc(NCc2cc3cc(OC)c(OC)cc3n(CC(=O)Nc3cc(C)ccc3C)c2=O)cc1 | 63% (inactive)
59 | O=C(NCc1ccco1)c1ccc(Cn2c(SCc3ccccc3F)nc3cccnc32)cc1 | 74% (inactive)
60 | Cc1cccc(-c2nc3ccccc3n2Cc2ccccc2)c1 | 1% (active)
61 | CCc1ccc(NC(=O)[C@H](CSCc2ccccc2)N2Cc3ccccc3C2=O)cc1 | 79% (inactive)
62 | CC1(C)NC(=O)N(CC(O)CN2C(=O)NC(C)(C)C2=O)C1=O | 117% (inactive)
63 | CCOC(=O)CSc1nc2c([nH]c3ccccc32)c(=O)n1-c1ccc(OCC)cc1 | 80% (inactive)
